In all, about 65,000 compounds went through this assay and about 2,100 (3.2%) showed an effect of 50% or more. The median lay at about -52%. For the sample, strong results were picked, then their nearest neighbours and some compounds at random.

In the assay the test system is Plasmodium falciparum. The assay can be described thus: Screen against P. falciparum Asexual Blood Stage (ABS), at 5uM. The settings on record: tested at 5 uM. The class given is functional, Dd2.
On to `O[C@]12CCNC[C@H]1CN(c1nccc3ccccc13)CC2`, for which the INHIBITION worked out at -5.03%.

Consider `O=c1[nH]c(NC2CCCC2)nc2nccc(-c3ccco3)c12`, for which the INHIBITION is 72.4%.

For the molecule `Cc1nn(-c2ncccn2)c2c1C(c1cnn(C)c1)SCC(=O)N2` (stereo not given), the INHIBITION is reported as -15%. As for `Cc1ccc2c(c1)C1(CCNCC1)CC2NC1CC1` (stereo not given), the INHIBITION was 74.6%. As for `Cc1ccc([C@]2(O)CC[C@H]3CN(Cc4ccccc4F)C[C@H]32)nc1`, the INHIBITION was 20.6%. Turning to `Fc1cccnc1O[C@@H]1CN(Cc2ccco2)[C@@H]2CCCO[C@@H]21`, the INHIBITION is recorded as -48.2%. As to `Cc1noc(C)c1CN1C[C@H](OCC2CC2)[C@H]2COC[C@H]21`, the INHIBITION is -54.7%. With `Cn1cccc1C(=O)N1C[C@H]2CN(Cc3cccnc3)C[C@H]2C1`, the INHIBITION is listed as 31.3%. As to `CCCN1C(=O)C2(CCCCC2)NC1c1cn(C)c(=O)n(C)c1=O` (stereo not given), the INHIBITION is on record as -5.44%. Under `O=C(NCC1CC1)[C@H]1C[C@@H]2[C@@H](C1)OCCN2Cc1cccnc1` stands -29.4%; under `CCNC(=O)C(C)NC(=O)c1cnc(-c2ccc(C)cc2C)s1` (stereo not given), 71.5%; under `CCN(CC)C(=O)C1CCC2(CCNCC2)CO1` (stereo not given), -31.8%. For `CNc1nc(C)cc(NCc2cc(C)cc3c(C)c(C)[nH]c23)n1`, the INHIBITION was 92.7%.

In the case of `CCN1C[C@H]2N(c3ncccn3)CCC[C@@]2(C(=O)NCC2CC2)C1`, the INHIBITION is recorded as -24.6%. Under `CCCN(CC)c1cc(C2CCNCC2)nc(C)n1` stands -70.1%. Take `Cc1ccc(-c2ccc(C3CNCCO3)nc2)cc1` (stereo not given): the INHIBITION was 83.5%. Under `CN(CC1CCN(CCO)CC1)CC(O)c1ccc(F)c(F)c1` (stereo not given) stands 76.5%. Under `Cc1ccc(C(=O)N2C[C@@H]3OCCN(C(C)C)[C@@H]3C2)cn1` stands -18.4%.

Take `N#Cc1cccc(N2CCCC3(CNCCO3)C2)n1` (stereo not given): the INHIBITION was -104%. With `NC(=O)CN1CCCN(C(=O)Cc2ccc3ccccc3c2)CC1`, the INHIBITION came to -22.8%. Turning to `Cn1ncc2c(NC3CN4CCC3CC4)nc(-c3ccncc3)nc21` (stereo not given), the INHIBITION is reported as 0.572%. With `O=C(N[C@H]1CN[C@H]2CCCO[C@H]21)c1cscn1`, the INHIBITION was found to be -37.2%. In the case of `O=C1C[C@H]2[C@@H](CCN2Cc2ccccn2)N1Cc1cccnc1`, the INHIBITION is recorded as -99.2%.

Turning to `CCC(=O)N1CCN(Cc2cnc(C)nc2)[C@H]2CS(=O)(=O)C[C@H]21`, the INHIBITION is on record as -106%. `c1cncc(CN2CCC3(CCCN(c4nncs4)C3)C2)c1` (stereo not given): the INHIBITION is recorded as -82.9%.

Regarding `CC(C)(O)CNc1ccc(C#N)c(C(F)(F)F)c1`, the INHIBITION is listed as -74.3%. As for `CN[C@@H](C)C(=O)N(Cc1cccc(C)c1)Cc1ccccc1OC`, the INHIBITION was 83.6%.

In the case of `Cc1ccc(N2CCO[C@H]3CN(Cc4ccoc4)C[C@H]32)nn1`, the INHIBITION is on record as -106%. Regarding `CC(C)Nc1nc2c(c(NC3CC3)n1)CCN(Cc1nccn1C)CC2`, the INHIBITION was determined as 76.1%.

As for `c1cc(CN2CCSC3(CCCCC3)C2)no1`, the INHIBITION is -170%. Take `CN1CCCC1CNC(=O)CCCOc1cccc(Br)c1` (stereo not given): the INHIBITION is given as 71.7%. Take `COc1ccc(-c2ccccc2CCN)c(OC)c1OC`: the INHIBITION is reported as 81.8%.

Consider `CC(=O)C1(c2ccccc2)CCN(C(=O)CC2CNCCO2)CC1` (stereo not given), for which the INHIBITION stood at -44.7%. For `Cc1noc(C)c1CN1C[C@H](OCC2CC2)[C@H]2OCCC[C@H]21`, the INHIBITION is -58%. Under `Cc1cccc(CN2CC[C@@H]3[C@@H]2CCN3C(=O)c2cc(C)on2)n1` stands -95.7%; under `Fc1cnc(N2CCCC3(CCN(Cc4nccs4)C3)C2)nc1` (stereo not given), 25.5%; under `c1cncc(-c2noc(CN3CCc4cncnc4C3)n2)c1`, 72.9%.

For `CN(CC1Cc2ccccc2CN1C)C(=O)Cc1cccs1` (stereo not given), the INHIBITION is reported as -12.1%. Regarding `O=C(Nc1ccccc1)C1=NOC2(CCNCC2)C1`, the INHIBITION is given as -53.9%. In the case of `COc1ccc(OC)c(CNCc2ccnc(N3CCCCC3)c2)c1`, the INHIBITION came out at 75.8%. In the case of `COc1cccc(C2=CCN(CCN3CCCC3=O)CC2)c1`, the INHIBITION came to 12.8%. Under `COCCn1cncc1Cn1ncc2ccccc2c1=O` stands -74.4%; under `Cc1ccc(N2CCC3(CCCN3Cc3ccn(C)n3)CC2)nn1`, -63.5%. Take `CCCS(=O)(=O)N1CCN(CCOC)c2nc(C)ccc2C1`: the INHIBITION is -87%. As to `Clc1ccccc1C1(c2ccnc(C3CCCC3)n2)CCNCC1`, the INHIBITION was determined as 83%. On to `Cc1cnc(N2CCN3C[C@H](OCc4ccccn4)C[C@H]3C2)nc1`, for which the INHIBITION came out at -24.1%. In the case of `CC(Cn1cccn1)NCc1cccc(C#N)c1` (stereo not given), the INHIBITION is listed as -46.4%. Consider `Cc1cn2c(n1)C(CNCC1=Cc3ccccc3OC1)CCC2` (stereo not given), for which the INHIBITION worked out at 79%. In the case of `OCCN1CCC2(CC1)CC(NCc1ccccn1)c1ccccc1O2` (stereo not given), the INHIBITION is 70.8%. Take `O=S1(=O)NCC2(CCN(Cc3ccc(Cl)s3)C2)Oc2ncccc21` (stereo not given): the INHIBITION is given as -56.7%. For `Cn1cc(C2=CCN(CCCOc3ccc(C(N)=O)cc3)CC2)cn1`, the INHIBITION is -64.5%. Under `COCCn1ccnc1CN(Cc1ccccn1)Cc1sccc1C` stands 92.9%; under `Cc1n[nH]c2c1C(c1ccncc1)SCC(=O)N2` (stereo not given), -28%. Turning to `Cn1cc(N2CCC3(CCN(Cc4cccnc4)C3)C2=O)cn1` (stereo not given), the INHIBITION is -35.8%. Under `Cc1ccccc1CC(=O)N1CCN(C2CCOC2=O)CC1` (stereo not given) stands -126%; under `CN[C@@H]1CCC[C@@H](Oc2ccccc2Oc2ccc(C)cc2)[C@@H]1O`, 90.3%. In the case of `CNC(=O)CN1CC[C@H]2CN(C(=O)c3ccc(C)nc3)C[C@H]2C1`, the INHIBITION was found to be -17.9%. `Cc1ccccc1C1(CN)CCCCC1`: the INHIBITION was determined as 91%. Regarding `Fc1cnc(N2CCO[C@H]3CN(CC4CCCC4)C[C@H]32)nc1`, the INHIBITION was found to be 25.4%. Under `CNS(=O)(=O)CC(=O)NC(C)Cc1cccc(Cl)c1` (stereo not given) stands -15.4%. Take `O=C1[C@H]2CN(Cc3cccs3)C[C@H]2CN1c1cncnc1`: the INHIBITION is given as -85.7%. With `O=C1CCSCC(C(=O)N2CCC3(CC2)OCCO3)N1` (stereo not given), the INHIBITION is -78%. With `c1ccc(Oc2cccc(OC34CCCN(CC3)C4)c2)cc1` (stereo not given), the INHIBITION is recorded as 76.9%. Under `O=C(c1ccc2c(c1)COC2)N1CCC(Nc2ccccc2)CC1` stands -162%. Take `Cc1nc(N2C[C@H]3CC[C@@H](C2)N3)nc2cc(S(C)(=O)=O)ccc12`: the INHIBITION is reported as -46.7%. Turning to `COCCN1CCC12CCN(C(=O)Cc1cccs1)C2` (stereo not given), the INHIBITION stood at -9.04%. With `O=C(N1CCOCC1)N1CCCC2(CCCNC2)C1` (stereo not given), the INHIBITION amounted to -45.8%. On to `CNS(=O)(=O)c1cccc(C(C)NCc2ccccc2OC)c1` (stereo not given), for which the INHIBITION is listed as 86.6%. Under `CC(C)C[C@H](N)COc1cccc(F)c1Oc1ccc(Cl)cc1` stands 86.5%. Under `Cn1cc(CN2C[C@H](Oc3ncccc3F)[C@H]3OCCC[C@H]32)cn1` stands -37%.

As to `CCc1ccc(C2c3nc[nH]c3CCN2Cc2nccn2CC)nc1` (stereo not given), the INHIBITION is on record as 90.1%.

In the case of `Cc1ncccc1OCC(=O)N1CCN[C@H]2CS(=O)(=O)C[C@H]21`, the INHIBITION is reported as -151%. For `CN(C)CCN(Cc1ccco1)C(=O)Cc1cn2ccsc2n1`, the INHIBITION is -5.56%. Next, `Fc1cccc(CN2CCOCC3(CCN(C4CCOCC4)C3)C2)c1` (stereo not given): 78.2%; `c1cncc(CN2CCO[C@@H]3CN(Cc4ccoc4)CC[C@@H]3C2)c1`: 30.1%; `CC(C)CCN1C[C@@H]2C[C@H](C(=O)Nc3cccnc3)[C@H](C1)O2`: -112%. As for `CC(C)c1cc(N2CCC3(CCN(C)C3)C2)ncn1` (stereo not given), the INHIBITION was -27.6%.

With `Cc1noc(C)c1CN1CCO[C@H]2CN(Cc3cncn3C)C[C@H]21`, the INHIBITION is -42.6%. As for `Cc1cccc(CN2C(=O)CC[C@H]3[C@@H]2CCN3CC(=O)N(C)C)n1`, the INHIBITION was -71%. On to `COc1ccccc1N1CCC(CNCc2ccc(C#N)cc2)C1` (stereo not given), for which the INHIBITION was determined as 94.1%. For `O=C1N(Cc2ccc(Cl)cc2)CCC12CCCNC2` (stereo not given), the INHIBITION came to 85.4%. Turning to `CCC(=O)N1CCC2(CC1)C(=O)N(Cc1cccnc1)CCN2C`, the INHIBITION is 0.961%.

`COc1cccc([C@@H]2CCN(Cc3[nH]nc(C)c3Cl)C[C@H]2O)c1`: the INHIBITION is on record as -12.4%.

Consider `Cc1cccc(CN2C[C@@H](NC(=O)C3CC3)[C@H]3OCCC[C@H]32)n1`, for which the INHIBITION is recorded as -83.3%.

Turning to `CCc1nnc(NC(=O)CCN2CC=C(c3cnn(C)c3)CC2)s1`, the INHIBITION is listed as -25.3%. In the case of `COc1ccnc(CN2CCCC(CCc3ccccc3)C2)c1OC` (stereo not given), the INHIBITION came to 90.1%. Regarding `Clc1ccc(C2(CNC3=NCCN3)CC2)cc1`, the INHIBITION is listed as 83.2%. As to `CN(C)CCNC(=O)c1ccn(-c2ccc3ccccn23)n1`, the INHIBITION is 84%.

Regarding `c1ccc(CN2CCC3(CC2)CC(Nc2nccs2)CO3)nc1` (stereo not given), the INHIBITION came out at 75%. Regarding `CN1CCOCC2(CCCN(C(=O)Cc3ccncc3)C2)C1` (stereo not given), the INHIBITION is -195%.

Take `O=C([C@H]1C[C@H]2OCC[C@H]2N(Cc2ccccn2)C1)N1CCCCO1`: the INHIBITION was -88.5%. Turning to `Cc1noc(C)c1CN1CCCC2(CCN(C(=O)CC3CC3)C2)C1` (stereo not given), the INHIBITION is recorded as -16.5%. With `Cc1cnccc1CN1CC[C@H](Oc2cccc(F)c2)[C@@](C)(O)C1`, the INHIBITION is on record as 80.2%.

For the molecule `OCCN1CC2(CCN(c3ccccc3)C2)C1`, the INHIBITION is 62.8%.

In the case of `Cc1cccc(CN2C[C@@H]3OCCN(S(=O)(=O)N(C)C)[C@@H]3C2)n1`, the INHIBITION is listed as -43.1%. For `Cc1nc(CN2CCO[C@H]3CN(C(=O)Cc4cccs4)C[C@H]32)cs1`, the INHIBITION is -65.8%. `COc1cccc(OC)c1CNC(Cc1ccsc1)c1ccc(C)cn1` (stereo not given): the INHIBITION is reported as 92.5%. Under `Cc1cc(CN2C[C@@H]3CN(Cc4ccsc4)CCO[C@@H]3C2)no1` stands -101%; under `CC[C@H](C)[C@@H](CO)NC(C)Cc1ccc(Cl)cc1` (stereo not given in full), 18.9%; under `Cn1cc(CN2CC[C@@H]3[C@@H]2CCN3C(=O)Cc2cccc(F)c2)cn1`, -39.1%.

The values above are taken from ChEMBL document CHEMBL4513216, “Probing the Open Global Health Chemical Diversity Library for Multistage-Active Starting Points for Next-Generation Antimalarials” (ACS Infect Dis, 2020).
